Measurements published in PubChem BioAssay (NCATS).
Values joined by “and” are separate entries in the source; they are usually repeats but may differ in a detail not shown here. Equal entries are not always repeated. Inconclusive results are not listed. Active and inactive are the calls of the source. Unless noted, calls follow the shape of the dose curve; as a rule, active = well fitted curve in the direction sought with a large enough effect; inconclusive = small, poorly fitted or top-dose-only effect, or another doubt; inactive = no such curve, though single readings can be large; an effect the other way counts as inactive or inconclusive.

Legend:
[1] = Cell Viability - BJ (AID 421; calls by dose curve;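 also: potency is read from the fitted curve at half-maximal effect; cells exposed to compound for 40 hours at 37 °C before readout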); settings: BJ fibroblast viability, qHTS
Method in brief: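 Cytotoxicity as drop in intracellular ATP (CellTiter-Glo, 20 min RT) after 40 hr compound exposure of BJ fibroblasts at 37 °C. Titrations scaled between DMSO and 100 uM tamoxifen, Hill-fitted for AC50.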

[2] = Cellular Toxicity (caspase-3) HepG2 (AID 654); settings: HepG2 caspase-3 activation, luminescence, 0% = DMSO only, 100% = tamoxifen; series mostly up to 92.2 µM;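 also: cells exposed to compound for 16 hours before reading; 0% = DMSO alone and 100% = caspase signal from 100 µM tamoxifen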
Method in brief: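 HepG2 cells (1500/well) were treated 16 h at 37 °C in complete medium, then caspase 3/7 activity was read by Caspase-Glo luminescence. Data were normalized to DMSO and 100 uM tamoxifen; AC50 came from Hill-equation fits of qHTS concentration-response.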

[3] = Cellular Toxicity (caspase-3) HUV-EC-C (AID 656); settings: HUV-EC-C cells, caspase-3 activation (apoptosis), vehicle = 0, 100 µM tamoxifen = 100%; series mostly up to 92.2 µM
Method in brief: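 Luminescent caspase-3/7 activation (aminoluciferin substrate cleavage) in HUV-EC-C cells after 16 hr compound exposure, 37°C. Signal normalized to DMSO basal and 100 uM tamoxifen as 100%; AC50 from concentration-response fitted with the Hill equation.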

[4] = Cellular Toxicity (caspase-3) BJ (AID 658); settings: BJ fibroblasts, luminescence, normalized: DMSO 0%, staurosporine 100%; series mostly up to 91.7 µM
Method in brief: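 BJ human foreskin fibroblasts, 1000 cells/well, treated 16 hours at 37 °C in complete medium; caspase 3/7 activity by Caspase-Glo luminescence after 1 hr at room temperature. Normalized to DMSO and 10 uM staurosporine; AC50 from Hill fits.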

[5] = Cellular Toxicity (caspase-3) MRC-5 (AID 659); settings: MRC-5 cells, luminescence, normalized: DMSO 0%, 10 µM staurosporine 100%; series mostly up to 91.7 µM
Method in brief: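 MRC-5 human normal lung fibroblasts, 1500 cells/well, treated 16 h at 37 °C in complete medium. Caspase 3/7 measured by Caspase-Glo luminescence after 1 h at room temperature. Normalized to DMSO and 10 uM staurosporine; AC50 from Hill fit.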

[6] = Cellular Toxicity (caspase-3) SK-N-SH (AID 661); settings: SK-N-SH caspase-3 activation, qHTS; series mostly up to 91.7 µM
Method in brief: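 Human SK-N-SH neuroblastoma cells, 1500/well, were exposed to compounds for 16 hours at 37 °C. Caspase-Glo 3/7 luminescence was normalized to DMSO (basal) and 10 uM staurosporine (100%), and AC50 came from a Hill fit.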

[7] = Cellular Toxicity (caspase-3) Hek293 (AID 664); settings: HEK293 caspase-3 activation, DMSO = 0%, 100 µM tamoxifen = 100%; at 92.2 µM (top of the series);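 also: cells exposed to compound for 16 h at 37 °C before readout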
Method in brief: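 HEK293 cells in complete medium treated 16 h at 37 °C, then Caspase-Glo 3/7 luminescence read after 20 min at room temperature. Normalized to DMSO and 100 uM tamoxifen; AC50 from Hill fit of concentration-response.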

[8] = MultiTox-Fluor Cytotoxicity Assay - LYMP1-001 - Dead Cells (AID 946); settings: LYMP1-001 lymphoblastoid cells, dead-cell protease fluorescence; series mostly up to 92.2 µM
Method in brief: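 Cytotoxicity as increased dead-cell protease fluorescence (bis-AAF-R110, 485/520 nm), read 60 min after MultiTox-Fluor reagent. Human lymphoblastoid line exposed 16 h; Hill-fitted AC50, with DMSO as 0% and 15 uM tetraoctylammonium bromide as 100%.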

[9] = Cell Viability - LYMP1-002 - Assay at 16 hr (AID 948); settings: LYMP1-002 lymphoblastoid cell viability; series mostly up to 92.2 µM;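 also: 0% = DMSO alone and full effect = 92 µM tetraoctylammonium bromide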
Method in brief: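 LYMP1-002 human lymphoblastoid cells, 2500/well; 5 hr 37 C; cpd 16 hr 37 C; CellTiter-Glo 30 min RT; luminescence (ATP). Concentration-response, Hill-fit AC50. Pos ctrl tetraoctylammonium bromide.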

[10] = MultiTox-Fluor Cytotoxicity Assay - LYMP1-002 - Live Cells (AID 955); settings: LYMP1-002 lymphoblastoid live-cell protease fluorescence viability; series mostly up to 46.1 µM; also: % is scaled to controls: 0 for no effect and ±100 for the full control effect
Method in brief: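 Human lymphoblastoid LYMP1-002 cells, 2500/well, treated 16 h at 37 C in complete medium. Live-cell protease activity via GF-AFC fluorescence (Ex/Em 405/510) after 60 min reagent incubation; AC50 from Hill fits.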

[11] = MultiTox-Fluor Cytotoxicity Assay - LYMP1-003 - Dead Cells (AID 961); settings: LYMP1-003 lymphoblastoid cells, dead-cell protease fluorescence; series mostly up to 92.2 µM; also: nearly all actives have a fitted effect of over 70% in size
Method in brief: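 Dead-cell protease release, detected as bis-AAF-R110 fluorescence at 485/520 nm, was measured in LYMP1-003 cells after 16 h compound treatment at 37 C. AC50 values came from Hill-modeled qHTS curves normalized to DMSO (0%) and 15 uM tetraoctylammonium bromide (100%).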

[12] = MultiTox-Fluor Cytotoxicity Assay - LYMP1-003 - Live Cells (AID 962); settings: LYMP1-003 lymphoblastoid cells, MultiTox-Fluor live-cell protease fluorescence; series mostly up to 92.2 µM;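 also: 0% = DMSO only and full loss = 92 µM tetraoctylammonium bromide; cytotoxic hits lower the live-cell protease signal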
Method in brief: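 LYMP1-003 lymphoblastoid cells, 2500/well in complete medium, treated 16 h at 37 C; live-cell protease cleavage of GF-AFC read by fluorescence (Ex/Em 405/510) after 60 min reagent; AC50 from Hill fits of concentration-response.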

[13] = Cell Viability - LYMP1-003 - Assay at 24 hr (AID 963); settings: LYMP1-003 lymphoblastoid cell viability; series mostly up to 92.2 µM;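 also: plate controls were DMSO only for no effect and tetraoctylammonium bromide positive control for full effect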
Method in brief: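 Human lymphoblastoid LYMP1-003 cells, 2500/well, treated 24 h at 37 C in complete medium. Viability read as intracellular ATP by CellTiter-Glo luminescence after 30 min at room temperature; AC50 from Hill-equation fits of qHTS concentration-response.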

[14] = Cell Viability - LYMP2-003 (AID 965); settings: LYMP2-003 lymphoblastoid cell viability; series mostly up to 92.2 µM;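 also: cells exposed to compounds for 24 h before reading; 0% = DMSO only and full effect = 92 µM tetraoctylammonium bromide; nearly all actives have a fitted effect of over 50% in size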
Method in brief: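 CellTiter-Glo luminescence (cellular ATP) after 24 h compound exposure at 37 C in complete medium; 2500 cells/well, 5 h settling beforehand. Concentration-response fitted to standard Hill equation for AC50. Tetraoctylammonium bromide served as positive control.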

[15] = Cell Viability - LYMP2-025 (AID 976); settings: LYMP2-025 lymphoblastoid cell viability; series mostly up to 92.2 µM;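 also: plate controls were DMSO only for no effect and tetraoctylammonium bromide control for full effect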
Method in brief: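 Human lymphoblastoid LYMP2-025 cells, 2500/well, exposed 24 h at 37 C in complete medium in 1536-well qHTS. Viability as cellular ATP by CellTiter-Glo luminescence; AC50 from Hill fits of concentration-response data.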

[16] = Cell Viability - LYMP2-016 (AID 984); settings: LYMP2-016 lymphoblastoid cell viability, qHTS; series mostly up to 92.2 µM; also: % is scaled to controls: 0 for no effect and ±100 for the full control effect; nearly all actives have a fitted effect of over 55% in size
Method in brief: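 qHTS, 1536-well: 2500 LYMP2-016 cells/well, 5 hr 37 C, compound added, 24 hr 37 C, CellTiter-Glo 30 min RT, luminescence. Tetraoctylammonium bromide positive control. AC50 via Hill fit.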

[17] = Cell Viability - LYMP2-026 (AID 989); settings: LYMP2-026 lymphoblastoid cell viability, qHTS; series mostly up to 92.2 µM; also: % is scaled to controls: 0 for no effect and ±100 for the full control effect; nearly all actives have a fitted effect of over 50% in size
Method in brief: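 Human lymphoblastoid LYMP2-026 cells, 2500/well, exposed to compound 24 h at 37 C in complete medium. Viability as intracellular ATP by CellTiter-Glo luminescence; AC50 from Hill fits of qHTS concentration-response.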

[18] = qHTS Assay for Identification of Small Molecule Inducers of Hypoxia Response (AID 2120; active = well fitted curve in the direction sought with a large enough effect in the signal ratio, with a control signal flat, not every such curve was filed as active; the % refers to the signal ratio; also: 0% is about no effect); settings: hypoxia response reporter cells, beta-lactamase ratio readout; series mostly up to 104 µM
Method in brief: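 HRE-bla ME-180 cells in Opti-MEM with 0.5% dialyzed FBS, pre-plated 4-5 h, then compound titration for 17 h at 37 degrees Celsius. CCF4 loaded 2.5 h at room temperature; 460/530 nm ratio gave %Activity and AC50 for induction.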

[19] = molecular target: Peroxisome proliferator-activated receptor alpha (Homo sapiens) (UniProt Q07869); experiment: qHTS assay for small molecule agonists of the peroxisome proliferator-activated receptor alpha (PPARalpha) signaling pathway (AID 651778); settings: PathHunter PPARalpha complementation, chemiluminescence, 6 h; hits give high values; also: % of control where 0% means no effect
Peroxisome proliferator-activated receptor alpha (Homo sapiens), sequence (Q07869 whole entry, looked up, the tested form may be a part): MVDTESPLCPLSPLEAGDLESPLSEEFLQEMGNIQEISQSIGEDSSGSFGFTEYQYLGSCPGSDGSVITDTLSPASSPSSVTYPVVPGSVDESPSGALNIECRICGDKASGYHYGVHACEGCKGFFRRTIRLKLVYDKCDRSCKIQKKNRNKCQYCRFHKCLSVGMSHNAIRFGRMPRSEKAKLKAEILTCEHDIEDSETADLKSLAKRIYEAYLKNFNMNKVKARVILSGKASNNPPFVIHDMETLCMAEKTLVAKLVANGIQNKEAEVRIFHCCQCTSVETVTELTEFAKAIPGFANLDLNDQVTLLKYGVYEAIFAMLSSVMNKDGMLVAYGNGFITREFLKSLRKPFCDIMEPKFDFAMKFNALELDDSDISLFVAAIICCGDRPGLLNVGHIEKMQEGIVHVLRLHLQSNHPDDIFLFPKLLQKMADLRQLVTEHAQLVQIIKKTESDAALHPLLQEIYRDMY
Method in brief: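 Enzyme-fragment complementation assay in which ligand-bound PPARalpha translocates and forms an active enzyme that generates chemiluminescence. Cells were plated overnight, exposed to compound for 6 hr at 37 C, and then given detection reagent for 60 min at room temperature.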

[20] = Cell Viability - Mesenchymal (AID 546); settings: mesenchymal cells viability, qHTS; series mostly up to 91.7 µM;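 also: cells exposed to compound for 40 hours before reading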
Method in brief: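 Human kidney mesenchymal cells from normal renal glomeruli, 1000 cells/well, rested 5 hr at 37 °C, then treated 40 hr at 37 °C in complete medium. Cellular ATP read by CellTiter-Glo luminescence; AC50 from Hill-equation fits.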

Cc1ccc2c(c1N)C(=O)c1ccccc1C2=O
inactive: Potency [1] > 92 µM | outcome [2] | outcome [3] | outcome [4] | outcome [5] | Potency [6] | caspase-3 activation [7] -8.32% | outcome [8] | outcome [9] | outcome [10] | Potency [11] | outcome [12] | outcome [13] | Potency [14] | Potency [15] | Potency [16] | Potency [17] | Potency [18] | max response [19] -8.43% and -4.54%

Cc1cnc[nH]1
inactive: Potency [1] > 92 µM | Potency [20] | outcome [2] | outcome [3] | outcome [4] | outcome [5] | Potency [6] | caspase-3 activation [7] -0.172% | outcome [8] | outcome [9] | outcome [10] | Potency [11] | outcome [12] | outcome [13] | Potency [14] | Potency [15] | Potency [16] | Potency [17] | Potency [18] | max response [19] -0.863%

CCCCCCCCCCCCCl
inactive: Potency [1] > 92 µM | Potency [20] | outcome [2] | outcome [3] | outcome [4] | outcome [5] | Potency [6] | caspase-3 activation [7] 2.31% | outcome [8] | outcome [9] | outcome [10] | Potency [11] | outcome [12] | outcome [13] | Potency [14] | Potency [15] | Potency [16] | Potency [17] | Potency [18] | max response [19] -2.89%

Nc1ccc([N+](=O)[O-])cc1N
inactive: Potency [1] > 92 µM | Potency [20] | outcome [2] | outcome [3] | outcome [4] | outcome [5] | Potency [6] | caspase-3 activation [7] 0.611% | outcome [8] | outcome [9] | outcome [10] | Potency [11] | outcome [12] | outcome [13] | Potency [14] | Potency [15] | Potency [16] | Potency [17] | Potency [18] | max response [19] -9.77% and -2.05%

Oc1c(Cl)c(Cl)cc(Cl)c1Cl
inactive: Potency [1] > 92 µM | Potency [20] | outcome [2] | outcome [3] | outcome [4] | outcome [5] | Potency [6] | caspase-3 activation [7] -2.19% | outcome [8] | outcome [9] | outcome [10] | Potency [11] | outcome [12] | outcome [13] | Potency [14] | Potency [15] | Potency [16] | Potency [17] | Potency [18]

Nc1c(Br)cc([N+](=O)[O-])cc1[N+](=O)[O-]
inactive: Potency [1] > 92 µM | Potency [20] | outcome [2] | outcome [3] | outcome [4] | outcome [5] | Potency [6] | caspase-3 activation [7] 4.97% | outcome [8] | outcome [9] | outcome [10] | Potency [11] | outcome [12] | outcome [13] | Potency [14] | Potency [15] | Potency [16] | Potency [17] | Potency [18] | max response [19] -5.44%

COC(C)(C)C
inactive: Potency [1] > 92 µM | Potency [20] | outcome [2] | outcome [3] | outcome [4] | outcome [5] | Potency [6] | caspase-3 activation [7] 0.0289% | outcome [8] | outcome [9] | outcome [10] | Potency [11] | outcome [12] | outcome [13] | Potency [14] | Potency [15] | Potency [16] | Potency [17] | Potency [18] | max response [19] -1.3%
